# BoNT F protease: BoNT/F light chain protease inhibitors, primary screen, biochemical, flow cytometry, MLPCN library. Multiplex microsphere protease cleavage assay. inhibition, % at 10 µM. AID 588497, 2011. Botulinum neurotoxin type F light chain protease (Clostridium botulinum). hit rate 0.22% among 360,000; in the data active = inhibition above about 35%, passing the limit was not always enough; inconclusive = no clear call, values can overlap the other calls; also: plate controls were buffer without enzyme for full effect and enzyme alone for no effect
# Autofluor counter: flagged as autofluorescent in microsphere protease counterscreen; compound autofluorescence counterscreen, microsphere flow cytometry; active compounds read high; fluorescence intensity (no concentration beside the values); hit rate 3.1% among 360,000; AID 624483; in the data active = fluorescence intensity above about 16000; inconclusive = no clear call, values can overlap the other calls
# MazF activator: activators of E. coli MazEF toxin-antitoxin RNase, primary screen, biochemical, fluorescence, uHTS; Endoribonuclease toxin MazF (Escherichia coli (strain K12)), P0AE70; FAM/BHQ RNA-DNA oligo cleavage fluorescence, 5 h; activation, % at 20 µM; hit rate 0.32% among 350,000; in the data active = activation above about 50%
# Target sequence (P0AE70 whole entry, looked up): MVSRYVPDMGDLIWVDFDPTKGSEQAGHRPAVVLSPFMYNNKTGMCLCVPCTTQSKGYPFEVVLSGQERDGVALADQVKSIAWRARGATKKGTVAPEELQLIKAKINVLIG
# Anthrax LF prot: Bacillus anthracis LF protease inhibitors, primary screen, biochemical, multiplex microsphere, MLPCN library; hit rate 0.12% among 360,000; multiplex microsphere protease cleavage assay; Lethal factor (Bacillus anthracis), P15917; AID 588501, 2011; inhibition, % at 10 µM; also: plate controls were buffer without enzyme for full effect and enzyme alone for no effect
# BoNT-A LC inh2: BoNT/A light chain protease inhibitors, primary screen, biochemical, flow cytometry, MLPCN library; multiplex microsphere protease substrate cleavage; hit rate 0.17% among 360,000; inhibition, % at 10 µM; also: plate controls were buffer without enzyme for full effect and enzyme alone for no effect
# The depositor's hits bear a star; ? = inconclusive; . = no result given; + = active, no number. Rows were chosen to be rich in hits. Some 3.7% of all compounds tested hit in one or more screens of this group. Rule as the data show it, unless noted: active = inhibition above about 30%; inconclusive = no clear call, values can overlap the other calls; inactive = below that.
SMILES,BoNT F protease,Autofluor counter,MazF activator,Anthrax LF prot,BoNT-A LC inh2
N#Cc1c(N)sc2c1CCCCCC2,-4,24025*,0,-3,-2
O=S(=O)(NCC1CCCO1)c1ccc(Cl)c(C(F)(F)F)c1 (centres undefined),4,21968*,4,-1,?
Cc1cn([C@H]2C[C@H](O)[C@@H](CNCc3ccc(F)c(N4CCOCC4)c3)O2)c(=O)[nH]c1=O,0,3637,5,-8,0
COc1ccc(N2C(=O)C3C4C=CC(C4)C3C2=O)c([N+](=O)[O-])c1 (centres undefined),1,3455,6,-1,0
C=CCn1c(N)c(C(=O)OCC)sc1=S,-14,9816,2,4,-1
CCCS(=O)(=O)NC(=O)C1(C)CCCN(C(=O)Cc2ccc3ccccc3c2)C1 (centres undefined),-10,2986,.,3,0
CC(C)c1ccc(-c2nnn(Cc3nc4ccccc4s3)n2)cc1,-7,16755*,-3,-4,-2
C[C@H](O)[C@@H]1C(=O)N2CCc3c([nH]c4ccccc34)[C@@H]2C[C@@H]1N(C)Cc1ccc2c(c1)OCO2,-2,3463,3,-2,0
COC(=O)Nc1nnc(-c2ccncc2)s1,3,22886*,5,1,2
Cc1cc(NC(=O)COC(=O)c2c(C)nn(Cc3ccccc3Cl)c2Cl)no1,-4,24183*,7,-7,-3
Cc1ccc(C(=O)n2cnnc2N)cc1C,-3,9712,-8,-6,-1
O=C(NCc1ccco1)c1ccc2c(=O)n(Cc3ccco3)c(SCC(=O)N3CCCC3)nc2c1,0,21141*,-14,-1,-1
CCCCN(CCCC)S(=O)(=O)c1ccc2oc(C(=O)N3CCOCC3)c(C)c2c1,-3,24116*,4,-1,-2
Cc1cc(NC(=O)c2c([N+](=O)[O-])cnn2C)no1,0,20559*,38,0,-1
COc1cc(/C=C2/CCCC(C(=O)C(F)(F)F)=C2O)ccc1O,-2,4068,-6,-4,-1
Cc1cc(NS(=O)(=O)c2ccc(CC(C)C)cc2)no1,3,18585*,-5,-2,3
C[C@H](CO)N1C[C@H](C)[C@@H](CN(C)C(=O)Oc2ccccc2)OCc2cn(nn2)CCCC1=O,-8,3262,2,-1,0
COCCNc1nc(C(C)(C)C)nc2c1nnn2Cc1ccccc1Cl,-12,12170,-5,-1,-2
Oc1ccc2ccccc2c1C=Nc1cc(C(F)(F)F)ccc1N1CCCC1,4,3322,+,-8,1
CC(C)(C)c1ccc(CC(=O)N2CCC2(C)C(=O)NCc2ccc(Cl)cc2)cc1 (centres undefined),-1,2840,.,-8,0
CC(NC(=O)c1ccc([N+](=O)[O-])o1)C12CC3CC(CC(C3)C1)C2 (centres undefined),-5,5230,5,-3,-1
CSc1ccc(Cl)c(C(=O)OCC(=O)N2CCN(c3ccccc3)CC2)c1,.,.,1,.,.
Cc1cc(S(=O)(=O)Nc2c(C)ccc3nsnc23)ccc1F,3,16194*,-8,2,1
COc1cc2cc(C(c3nnnn3Cc3ccc(F)cc3)N3CCCCCC3)c(=O)[nH]c2cc1OC (centres undefined),0,18413*,2,5,?
CCOc1cc(CNCc2ccncc2)cc(Br)c1OCc1ccc(F)cc1,-12,20403*,-12,-5,-1
SMILES,BoNT F protease,Autofluor counter,MazF activator,Anthrax LF prot,BoNT-A LC inh2
CS(=O)(=O)NCc1ccc(C(=O)NCCOc2ccccc2)cc1,21,17640*,-2,-18,17
Cc1cccc(N2CC(C(=O)Nc3ccccc3N3CCOCC3)CC2=O)c1C (centres undefined),-15,3301,6,-9,0
O=C(Nc1ccc(Cl)cc1)c1ccc(-n2cncn2)c([N+](=O)[O-])c1,-9,24392*,1,-2,-5
O=c1cc(O)cc2n1CCC2,12,4189,.,-1,0
CCOC(=O)C1=C(O)CSC1=Nc1ccccc1,.,.,10,.,.
O=c1[nH]nc(Br)c(=O)n1C(c1ccccc1)c1ccccc1,-3,3261,0,-1,0
Cc1ccc(C(C)C)cc1OCCOCCN1CCCC1,-30,4992,92*,-9,-1
Cc1cccc2cc(CN(Cc3cccs3)Cc3nnnn3Cc3ccccc3)c(=O)[nH]c12,7,10131,-5,-3,-1
CS(=O)(=O)Nc1ccc(S(=O)(=O)NCCc2ccccc2)cc1,-3,24049*,3,-3,-2
Cc1cc(C)nc(N2CCCC(C(=O)Nc3ccc4c(c3)OCO4)C2)n1 (centres undefined),-3,20510*,1,-1,-2
Nn1c(-c2cccc(O)c2)nnc1-c1cccc(O)c1,-1,4153,11,-4,0
COc1ccc(-c2cc(C(=O)NC3CCCC3)no2)cc1OC,-1,22323*,3,2,0
C[C@H](CO)N1C[C@H](C)[C@@H](CN(C)Cc2ccc(-c3ccccc3)cc2)Oc2c(NS(=O)(=O)c3cccs3)cccc2C1=O,1,3524,-1,-2,0
Cc1ccc(NC(=O)COc2ccc(/C=N/NC(=O)CSCc3ccccc3)cc2)cc1,-1,22872*,6,0,0
CC1(C)CC(=O)c2cc(OCC(=O)O)ccc2O1,-4,24044*,-7,-7,-2
Cc1ccc(SCC(=O)NNC(=O)CNC(=O)c2ccc(Br)cc2)cc1,-13,2925,-4,-2,-1
CCOc1ccc(S(=O)(=O)Nc2ccccc2SC)cc1,-4,24042*,-6,-4,-2
C[C@@H]1CCCCO[C@H](CN(C)C(=O)Nc2ccc3c(c2)OCO3)[C@@H](C)CN([C@H](C)CO)C(=O)c2cc(NS(=O)(=O)c3ccc(F)cc3)ccc2O1,-4,2948,6,4,0
CC(C)(C)NC(=O)c1ccc2c(c1)N(CC(=O)N1CCN(c3ccc(F)cc3)CC1)C(=O)C(C)(C)O2,4,16213*,8,-2,1
C#CCNC(=O)C[C@@H]1C[C@@]2(C(=O)OCC)CCC=C2N(Cc2ccc3c(c2)OCO3)C1=O,-6,5531,.,-2,-1
COc1ccc(N2CC(C(=O)Nc3nnc(SCC(=O)Nc4ccc(NC(C)=O)cc4)s3)CC2=O)cc1 (centres undefined),4,2840,0,3,1
COC(=O)CCC(C)C1CCC2C3CCC4CC(O)CCC4(C)C3CC(O)C12C (centres undefined),-3,6118,9,-3,0
O=c1c2ccccc2nc(-c2ccoc2)n1-c1ccccc1,-1,20668*,0,-1,?
CC(=O)NC(c1ccccc1)c1cccnc1 (centres undefined),-1,16197*,-5,-1,0
Cc1ccc(N=Cc2c(O)n(C)c(=O)n(C)c2=O)cc1,?,3261,9,-1,1
